This passage reports growth results from PubChem BioAssay (NCI).

This is part of a sample that, as a whole, favours compounds with a hit. Of some 83,000 tested, about 20% had one in any assay.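 In brief: 96-well plates, 48 h treatment, single concentration, percent growth endpoint.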 Values without a mark were called inactive. Calls of active or inactive are those of the source. How the source made its calls: active means growth percent below 10; inactive means the rest.

Test systems include DU-145 prostate; K-562 leukemia; MALME-3M melanoma; MDA-MB-231 breast; RXF 393 renal; SF-268 CNS; SF-295 CNS; SF-539 CNS; UACC-257 melanoma; M14 melanoma.
Assay in all cases: NCI-60 one-dose screen, 48 h (100 = growth as untreated, 0 = no growth, -100 = all killed)
Common to all, as to details: 10 µM unless noted

With `N#C/C(=C\c1ccc([N+](=O)[O-])s1)c1nc2cc(Br)ccc2s1`, the growth is 25.9% in the assay on DU-145 prostate; -5.1% (active) in the assay with K-562 leukemia; -81.3% (active) in the assay on MALME-3M melanoma; -56.1% (active) in the assay on MDA-MB-231 breast; -17.1% (active) in the assay with RXF 393 renal; 6.29% (active) with SF-268 CNS. For the same compound, the growth in the assay on SF-295 CNS is 65.7%; in the assay on SF-539 CNS, -71% (active); with UACC-257 melanoma it was 5.39% (active); in the assay with M14 melanoma it was -81.9% (active).

On to `N#C/C(=C\c1ccc(C(F)(F)F)cc1)c1cc2ccccc2[nH]1`, for which the growth in the assay on DU-145 prostate was 105%; with K-562 leukemia it was 90.3%; in the assay on MALME-3M melanoma it was 103%; with MDA-MB-231 breast, 92.7%; with RXF 393 renal it was 113%; in the assay on SF-268 CNS, 99.4%. Moreover, the growth is 99.8% with SF-295 CNS, 107% in the assay on SF-539 CNS, 104% in the assay with UACC-257 melanoma and 108% in the assay on M14 melanoma.

With `CN1CCN(C(=O)[C@]23CCC(C)(C)C[C@H]2C2=CC[C@@H]4[C@@]5(C)C/C(=C/c6ccncc6)C(=O)C(C)(C)[C@@H]5CC[C@@]4(C)[C@]2(C)CC3)CC1`, the growth is 68.4% with DU-145 prostate; 19% in the assay on K-562 leukemia; 57.7% with MALME-3M melanoma; 64.2% in the assay with MDA-MB-231 breast; 27.6% with RXF 393 renal; 64.4% in the assay with SF-268 CNS. For the same compound, the growth was 67.1% in the assay on SF-295 CNS, 69.3% with SF-539 CNS, 57.5% in the assay on UACC-257 melanoma and 57.4% in the assay with M14 melanoma.

For the compound `O=C(C[n+]1cccc2ccccc21)c1ccc(O)c(O)c1`, the growth was 84.8% in the assay on DU-145 prostate; 28.5% in the assay with K-562 leukemia; 53.9% with MALME-3M melanoma; 59.1% in the assay on MDA-MB-231 breast; 49.6% in the assay with RXF 393 renal; 84.7% with SF-268 CNS. Also, the growth with SF-295 CNS was 105%; with SF-539 CNS, 91.2%; in the assay with UACC-257 melanoma, 78.1%; in the assay with M14 melanoma, -83.4% (active).

As for `Cc1cc2nc3c4cc([N+](=O)[O-])ccc4n(CCN(C)C)c3nc2cc1C`, the growth with DU-145 prostate was 8.55% (active); in the assay with K-562 leukemia it was 0.995% (active); in the assay with MALME-3M melanoma, -40.1% (active); in the assay on MDA-MB-231 breast it was -1.27% (active); in the assay with RXF 393 renal, -50.6% (active); in the assay with SF-268 CNS, -0.874% (active). Further, the growth in the assay on SF-295 CNS was 0.581% (active); with SF-539 CNS, -14.5% (active); in the assay with UACC-257 melanoma it was -1.98% (active); in the assay with M14 melanoma it was -27.3% (active).

As for `COc1cc2nc(-c3ccc(C(F)(F)F)cc3)cc(OCCCN3CCCC3)c2cc1OC`, the growth in the assay with DU-145 prostate is 41.7%; with K-562 leukemia it was 24.6%; in the assay on MALME-3M melanoma, 51.2%; in the assay with MDA-MB-231 breast it was 25.7%; in the assay on RXF 393 renal it was 44.4%; with SF-268 CNS it was 45.5%. The growth in the assay with SF-295 CNS was -28.3% (active); with SF-539 CNS, 45.8%; with UACC-257 melanoma, 22.7%; in the assay with M14 melanoma it was -38.4% (active).

On to `CC(Oc1ccc(C(=O)O)cc1C(F)(F)F)c1ccc(Oc2ccccc2)cn1` (stereo not given), for which the growth in the assay on DU-145 prostate was 111%; in the assay on K-562 leukemia, 82.8%; in the assay on MALME-3M melanoma, 101%; in the assay with MDA-MB-231 breast, 101%; in the assay with RXF 393 renal, 95.8%; in the assay on SF-268 CNS, 94.6%. Further, the growth with SF-295 CNS was 100%; with SF-539 CNS, 95.9%; with UACC-257 melanoma, 97.7%; with M14 melanoma it was 103%.

`COc1ccc(C(=O)CSc2nc(-c3cc(OC)ccc3OC)cc(-c3ccc(Cl)cc3)c2C#N)cc1`: the growth in the assay with DU-145 prostate is 65.9%; in the assay on K-562 leukemia it was 77.9%; in the assay with MALME-3M melanoma, -6.38% (active); in the assay on MDA-MB-231 breast, 33.2%; with RXF 393 renal, 26.5%; with SF-268 CNS it was 59.2%. The growth with SF-295 CNS is 18.5%; in the assay on SF-539 CNS, 30.5%; in the assay with UACC-257 melanoma it was 58%; with M14 melanoma, 48.6%.

For `O=c1[nH]nc(-c2ccccc2)c2sc3ncc(-c4ccc(Br)cc4)n3c12`, the growth was 28.6% with DU-145 prostate; 16.1% in the assay with K-562 leukemia; 52.4% with MALME-3M melanoma; 69.1% with MDA-MB-231 breast; 57.9% with RXF 393 renal; 51% in the assay on SF-268 CNS. Further, the growth in the assay with SF-295 CNS is 48.9%; with SF-539 CNS, 41.3%; in the assay on UACC-257 melanoma, 66%; in the assay on M14 melanoma, 42.3%.

Turning to `Cn1ccnc1C(=O)/C=C/c1ccc(CC(=O)Nc2ccc(Cl)cc2)cc1`, the growth in the assay on DU-145 prostate was 6.47% (active); with K-562 leukemia it was 7.81% (active); in the assay on MALME-3M melanoma it was 87.6%; with MDA-MB-231 breast, 7.75% (active); with RXF 393 renal, 17.9%; with SF-268 CNS, 7.98% (active). Also, the growth is 1.24% (active) in the assay on SF-295 CNS, -35.2% (active) in the assay on SF-539 CNS, 85.9% in the assay with UACC-257 melanoma and 67.7% with M14 melanoma.

For `CC(C)N1C(=O)/C(=C2\SC(=S)N(C(C)C)C2=O)SC1=S`, the growth in the assay with DU-145 prostate was 93.6%; in the assay with K-562 leukemia, 93%; in the assay with MALME-3M melanoma, 82.6%; in the assay on MDA-MB-231 breast it was 81%; with RXF 393 renal, 104%; in the assay with SF-268 CNS it was 94.5%. The growth with SF-295 CNS was 101%; with SF-539 CNS, 85.1%; with UACC-257 melanoma, 95.8%; in the assay on M14 melanoma it was 95%.

Turning to `COc1cc(CC(=O)c2ccc(O)c(OC)c2)ccc1O`, the growth with DU-145 prostate is 108%; with K-562 leukemia it was 89.1%; with MALME-3M melanoma, 107%; in the assay with MDA-MB-231 breast, 88.6%; with RXF 393 renal, 102%; with SF-268 CNS, 102%. In addition, the growth was 98.9% in the assay on SF-295 CNS, 103% in the assay on SF-539 CNS, 80.1% with UACC-257 melanoma and 102% with M14 melanoma.

Regarding `CSc1nc2sc3cccc(Cl)c3n2c(=N)c1C#N`, the growth is 105% with DU-145 prostate; 106% in the assay on K-562 leukemia; 95.3% in the assay on MALME-3M melanoma; 90.1% with MDA-MB-231 breast; 131% in the assay on RXF 393 renal; 102% in the assay with SF-268 CNS. In addition, the growth with SF-295 CNS is 108%; in the assay with SF-539 CNS, 109%; with UACC-257 melanoma, 108%; in the assay on M14 melanoma it was 102%.
